Test results published in PubChem BioAssay (NCATS).
“And” between values parts separate entries of the source, which are not always exact repeats. Equal entries are not always repeated. Results filed as inconclusive are left out. A call without a number means that no potency is given here. The source made the active and inactive calls. Unless noted, the call rests on the fitted dose curve; in most records, active means well fitted curve in the direction sought with a large enough effect; inconclusive means small, poorly fitted or top-dose-only effect, or another doubt; inactive means no such curve, though single readings can be large; an effect the other way counts as inactive or inconclusive.

Legend:
[1] = target: Cytochrome P450 3A4 (Homo sapiens) (UniProt P08684); assay: qHTS Assay for Inhibitors and Substrates of Cytochrome P450 3A4 (AID 884); further: nearly all actives have a fitted effect of over 50% in size; further: potency means the concentration at half of the fitted maximal effect
Summary of the method: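 20 nM human CYP3A4 with 25 uM Luciferin-PPXE (at KM) in 200 mM KPO4, preincubated 10 min with compound; NADPH regeneration started a 60 min RT reaction. Luciferin detected by luminescence, normalized to 57 uM ketoconazole as full inhibition.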

[2] = qHTS assay for small molecule antagonists of peroxisome proliferator-activated receptor delta signaling (AID 588535); conditions: HEK293T PPARd-UAS-bla, beta-lactamase FRET ratio, 18 h; 460 nm channel;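 further: cells co-treated with a PPAR-delta agonist as stimulator during compound exposure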
Summary of the method: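 Antagonist-mode beta-lactamase reporter (GeneBLAzer PPAR-delta-UAS-bla) in HEK293T cells, 2% charcoal/dextran FBS, 4000 cells/well. Compound titrations, 18 h at 37 C; CCF4 ratio read, IC50 and efficacy from Hill fits.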

[3] = target: Nuclear receptor subfamily 1 group I member 2 (Rattus norvegicus) (UniProt Q9R1A7); assay: qHTS assay for small molecule activators of the rat pregnane X receptor (rPXR) signaling pathway (AID 651751; call rule not given here); conditions: rPXR reporter cells, luciferase (One-Glo), 24 h
[4] = Cell Viability - Jurkat (AID 426;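 active means dose-dependent loss of cell ATP signal giving a full or clear fitted curve, ranked by lower potency value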; further: potency means the concentration at half of the fitted maximal effect); conditions: qHTS
Summary of the method: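 qHTS, 1536-well; Jurkat E6-1, 5000 cells/well, complete medium; cpd 40 hr, 37 °C; CellTiter-Glo 20 min RT; luminescence. AC50 by Hill fit.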

[5] = target: Mitogen-activated protein kinase 10 (Mus musculus) (UniProt Q61831); assay: JNK3 AlphaScreen Assay (AID 530; active means well fitted curve in either direction with a large enough effect, not every such curve was filed as active;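 further: kinase came from lysate of stimulated human HepG2 cells; signal reports phosphorylation of biotinylated GST-cJun 1-79 at Ser73 with 10 µM ATP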)
Summary of the method: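 Pre-activated (IL-1β/TNFα) JNK3 in HepG2 lysates phosphorylates biotin-GST-cJun(1-79), 10 uM ATP; anti-phospho-cJun(Ser73) AlphaScreen read at room temperature, pH 7.6 Tris buffer. Compounds pre-incubated 15 min as titrations.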

[6] = Cell Viability - H-4-II-E (AID 543); further: nearly all actives have a fitted effect of over 35% in size
Summary of the method: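 Luminescent ATP signal (CellTiter-Glo) served as the viability read-out, with cytotoxicity seen as a concentration-dependent ATP drop. Cells were treated for 40 hours in complete medium. AC50 values derive from Hill-equation modelling.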

[7] = Cell Viability - LYMP2-001 (AID 921); further: nearly all actives have a fitted effect of over 70% in size
Summary of the method: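 Cellular ATP loss read by luciferase luminescence after 24 h compound exposure at 37 C in complete medium. LYMP2-001 lymphoblastoid cells, 2500/well; qHTS concentration-response data fitted with Hill equation for AC50.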

[8] = MultiTox-Fluor Cytotoxicity Assay - LYMP1-001 - Live Cells (AID 947)
[9] = Cell Viability - LYMP2-010 (AID 981); further: nearly all actives have a fitted effect of over 55% in size; further: potency means the concentration at half of the fitted maximal effect
Summary of the method: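 Luminescent ATP signal (CellTiter-Glo) served as the viability read-out. Cells of the human lymphoblastoid line were treated with compound over a concentration range for 24 hours at 37 C, and AC50 values came from Hill-equation modeling.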

[10] = Cell Viability - LYMP2-012 (AID 982);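 further: cellular ATP by luciferase luminescence where a drop means cytotoxicity; cells exposed to compound for one day before reading; nearly all actives have a fitted effect of over 55% in size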
[11] = Cell Viability - LYMP2-014 (AID 983); further: nearly all actives have a fitted effect of over 50% in size
Summary of the method: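 Luminescent ATP signal (CellTiter-Glo, 30 min at room temperature) serves as the viability read-out after 24 hr compound exposure at 37 C. Cells were seeded at 2500 per well and settled 5 hr beforehand.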

[12] = Cell Viability - LYMP2-016 (AID 984); further: nearly all actives have a fitted effect of over 55% in size
Summary of the method: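 Cytotoxicity was scored by luminescent ATP content (CellTiter-Glo) after 24 h compound exposure at 37 C of a human lymphoblastoid line at 2500 cells/well. Concentration-response data were fitted to the Hill equation for AC50.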

[13] = Cell Viability - LYMP2-020 (AID 986); further: nearly all actives have a fitted effect of over 55% in size
Summary of the method: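 Luminescent ATP signal (CellTiter-Glo, 30 min at room temperature) is the read-out after 24 h compound treatment of lymphoblastoid cells at 37 C. AC50 values come from Hill-equation fits across concentrations.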

[14] = target: Nuclear receptor ROR-gamma (Homo sapiens) (UniProt P51449); assay: qHTS assay for small molecule antagonists of the retinoid-related orphan receptor gamma (ROR-gamma) signaling pathway (AID 651802); further: nearly all actives have a fitted effect of over 60% in size; further: potency means the concentration at half of the fitted maximal effect
Summary of the method: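 CHO, TET-inducible ROR + RORE-LUC reporter, 1536-well qHTS. Compound pinned, doxycycline added, 16hr 37C/5% CO2. ONE-Glo, 30 min RT, luminescence; signal drop scored as antagonism.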

[15] = qHTS assay for small molecule antagonists of the retinoid-related orphan receptor gamma (ROR-gamma) signaling pathway - cell viability counter screen (AID 720652; active means well fitted curve in the direction sought with a large enough effect in the repeat runs; an effect the other way counts as inactive or inconclusive;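 further: compound exposure lasted 16 hr before ATP read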)
Summary of the method: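 Luminescence from CellTiter-Glo after 30 min at room temperature reported cellular ATP as the cytotoxicity measure. Cells were the CHO reporter line with doxycycline-induced ROR-gamma expression, exposed to compound for 16 hr at 37 C.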

[16] = Cell Viability - LYMP2-005 (AID 967)
Summary of the method: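 LYMP2-005 human lymphoblastoid cells (2500/well) were treated with compounds for 24 h at 37 C. Intracellular ATP was then measured by CellTiter-Glo luminescence after 30 min at room temperature. AC50 values came from Hill-equation fits of qHTS concentration-response data.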

[17] = target: Bile acid receptor (Homo sapiens) (UniProt Q96RI1); assay: qHTS assay for small molecule agonists of farnesoid X receptor signaling (AID 588527; calls by dose curve); conditions: HEK293T FXR-UAS-bla, beta-lactamase ratio, 16 h; stronger effect = higher value
Summary of the method: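 Read-out: beta-lactamase reporter fluorescence with CCF4 substrate in GeneBLAzer FXR-UAS-bla HEK293T cells, after 16 h compound exposure at 37 C. Response scaled between DMSO basal (0%) and chenodeoxycholic acid at 100 uM (100%).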

[18] = Cell Viability - NIH 3T3 (AID 541); conditions: NIH 3T3 cell viability, qHTS; activity change, negative = cytotoxicity: at 92.2 µM (top of the series); further: nearly all actives have a fitted effect of over 25% in size
Summary of the method: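 Luminescent ATP signal (CellTiter-Glo) served as the viability read-out after NIH 3T3 cells were exposed to compounds over a concentration range for 40 hr at 37 °C. Hill-equation modelling of concentration-response data gave AC50.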

[19] = qHTS assay for small molecule agonists of retinoid X receptor alpha signaling (AID 588544); conditions: HEK293T RXRa-UAS-bla, beta-lactamase reporter, 18 h; 530 nm emission
[20] = qHTS assay for small molecule activators of the human pregnane X receptor (PXR) signaling pathway (AID 720659; call rule not given here)

Nuclear receptor ROR-gamma (Homo sapiens), sequence (P51449 whole entry, looked up): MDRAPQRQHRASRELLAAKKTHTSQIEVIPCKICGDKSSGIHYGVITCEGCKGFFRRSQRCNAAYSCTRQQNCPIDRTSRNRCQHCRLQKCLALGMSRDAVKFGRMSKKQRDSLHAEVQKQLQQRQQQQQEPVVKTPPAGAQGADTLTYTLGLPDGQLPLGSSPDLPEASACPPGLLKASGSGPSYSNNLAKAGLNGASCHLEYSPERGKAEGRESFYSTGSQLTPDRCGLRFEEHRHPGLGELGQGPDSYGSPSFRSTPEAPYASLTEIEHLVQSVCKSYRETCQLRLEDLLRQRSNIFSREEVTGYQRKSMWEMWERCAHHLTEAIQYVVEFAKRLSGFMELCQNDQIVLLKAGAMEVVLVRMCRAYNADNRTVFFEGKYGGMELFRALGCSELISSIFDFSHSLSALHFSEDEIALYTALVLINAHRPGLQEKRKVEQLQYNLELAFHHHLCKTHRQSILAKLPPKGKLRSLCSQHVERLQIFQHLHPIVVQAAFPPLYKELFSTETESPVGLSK
Cytochrome P450 3A4 (Homo sapiens), sequence (P08684 whole entry, looked up): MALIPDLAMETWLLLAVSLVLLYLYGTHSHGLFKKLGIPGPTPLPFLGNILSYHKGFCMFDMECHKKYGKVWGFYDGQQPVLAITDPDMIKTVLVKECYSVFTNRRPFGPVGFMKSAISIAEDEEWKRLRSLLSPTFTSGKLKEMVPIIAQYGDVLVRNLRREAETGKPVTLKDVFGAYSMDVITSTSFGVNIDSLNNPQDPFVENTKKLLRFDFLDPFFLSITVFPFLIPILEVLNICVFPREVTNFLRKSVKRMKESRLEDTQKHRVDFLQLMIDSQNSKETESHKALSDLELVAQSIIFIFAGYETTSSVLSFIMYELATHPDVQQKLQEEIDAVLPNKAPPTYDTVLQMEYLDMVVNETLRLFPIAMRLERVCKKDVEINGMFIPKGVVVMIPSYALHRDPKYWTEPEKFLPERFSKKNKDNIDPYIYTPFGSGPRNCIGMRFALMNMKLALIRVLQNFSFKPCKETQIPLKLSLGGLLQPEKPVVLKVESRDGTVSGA
Bile acid receptor (Homo sapiens), sequence (Q96RI1 whole entry, looked up): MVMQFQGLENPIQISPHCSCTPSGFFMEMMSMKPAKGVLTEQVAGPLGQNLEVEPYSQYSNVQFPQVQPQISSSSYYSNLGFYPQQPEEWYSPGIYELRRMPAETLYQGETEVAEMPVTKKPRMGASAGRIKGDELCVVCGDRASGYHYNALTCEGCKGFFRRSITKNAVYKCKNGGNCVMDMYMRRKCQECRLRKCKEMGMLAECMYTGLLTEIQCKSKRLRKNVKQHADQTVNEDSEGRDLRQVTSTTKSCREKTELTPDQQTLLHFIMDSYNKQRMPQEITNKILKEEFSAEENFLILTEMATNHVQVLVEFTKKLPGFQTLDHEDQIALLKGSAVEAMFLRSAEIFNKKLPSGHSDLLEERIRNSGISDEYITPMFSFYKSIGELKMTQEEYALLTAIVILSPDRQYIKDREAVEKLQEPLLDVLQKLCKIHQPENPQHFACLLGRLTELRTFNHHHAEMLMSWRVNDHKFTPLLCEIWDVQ
Nuclear receptor subfamily 1 group I member 2 (Rattus norvegicus), sequence (Q9R1A7 whole entry, looked up): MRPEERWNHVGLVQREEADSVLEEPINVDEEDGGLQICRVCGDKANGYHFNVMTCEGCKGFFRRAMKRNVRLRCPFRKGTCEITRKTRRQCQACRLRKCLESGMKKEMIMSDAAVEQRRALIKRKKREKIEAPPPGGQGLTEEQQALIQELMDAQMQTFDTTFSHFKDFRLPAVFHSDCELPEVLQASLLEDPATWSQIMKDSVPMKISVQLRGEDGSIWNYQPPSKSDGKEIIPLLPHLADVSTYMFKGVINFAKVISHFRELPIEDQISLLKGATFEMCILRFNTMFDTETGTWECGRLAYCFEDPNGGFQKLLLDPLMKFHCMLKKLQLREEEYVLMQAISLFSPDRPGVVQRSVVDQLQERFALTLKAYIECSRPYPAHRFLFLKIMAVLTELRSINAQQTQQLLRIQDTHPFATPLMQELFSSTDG

SMILES | Potency [1] | max response [2] | max response [3] | Potency [4] | outcome [5] | Potency [6] | Potency [7] | Potency [8] | Potency [9] | Potency [10] | Potency [11] | Potency [12] | Potency [13] | Potency [14] | Potency [15] | Potency [16] | activation [17] | activity change, negative = cytotoxicity [18] | max response [19] | outcome [20]
CCCCN1C2CCC1CC(OC(c1ccc(F)cc1)c1ccc(F)cc1)C2 (centres undefined) | inactive | – | – | – | – | – | – | – | – | – | – | – | – | – | – | – | – | – | – | –
O=C(O)C1C2CCC(O2)C1C(=O)O (centres undefined) | – | 16.5% | 4.79% (inactive) | – | – | – | – | – | – | – | – | – | – | – | – | – | – | – | – | –
COC1=CC(=O)OC(CCc2ccccc2)C1 (centres undefined) | – | – | 3.74% (inactive) | > 92 µM (inactive) | inactive | inactive | inactive | inactive | inactive | inactive | inactive | inactive | inactive | inactive | inactive | – | – | – | – | –
COC1=CC(=O)O[C@@H](/C=C/c2ccc3c(c2)OCO3)C1 | 2.51 µM (active) | 27.2% | – | – | inactive | – | inactive | inactive | inactive | inactive | inactive | inactive | inactive | inactive | inactive | inactive | – | – | – | –
CC1=C2[C@H](/C=C(\C)C(=O)O)CC[C@@H](C)[C@H]2CC1 | – | – | – | – | – | – | – | – | – | – | – | – | – | – | – | – | -3.32% (inactive) | – | – | –
Clc1ccc2ccccc2c1 | inactive | -27.9% | 7.07% (inactive) | > 92 µM (inactive) | inactive | inactive | inactive | inactive | inactive | inactive | inactive | inactive | inactive | inactive | inactive | inactive | -2.62% (inactive) | 7.96% (inactive) | -15.7% | inactive
COc1cc(OC)c(/C=C2/C(=O)Nc3ccccc32)c(OC)c1 | 2.51 µM (active) | – | – | – | – | – | – | – | – | – | – | – | – | – | – | – | – | – | – | –
CCCCCCCCCCCCCC(=O)O | – | – | – | – | – | – | – | – | – | – | – | – | – | – | – | – | 0.574% (inactive) | – | – | –
C=CC(C)(CCC=C(C)C)OC(C)=O (centres undefined) | – | – | – | – | – | – | – | – | – | – | – | – | – | – | – | – | -2.23% (inactive) | – | – | –
C=CCc1ccc(OC)c(OC)c1 | – | – | – | – | – | – | – | – | – | – | – | – | – | – | – | – | 0.141% (inactive) | – | – | –
C[C@]12CC[C@H]3[C@@H](CCC4=CC(=O)CC[C@@]43C)[C@@H]1CC[C@@H]2O | inactive | – | 3.05% (inactive) | > 92 µM (inactive) | – | – | inactive | inactive | inactive | inactive | inactive | inactive | inactive | 26.6 µM (active) | inactive | inactive | – | -90.5% (active) | 3.81% | inactive
c1ccc(-c2ccccc2)cc1 | inactive | -1.97% and 13.4% | – | > 92 µM (inactive) | inactive | inactive | – | – | inactive | inactive | inactive | inactive | inactive | inactive | inactive | inactive | -2.99% (inactive) and -4% (inactive) | -5.05% (inactive) | -1.55% and -17% | –
ClCBr | inactive | 36.6% | 0.745% (inactive) | > 92 µM (inactive) | inactive | inactive | – | inactive | – | – | – | – | – | inactive | inactive | inactive | -2.9% (inactive) | -20.5% (inactive) | -17.3% | inactive
Brc1ccccc1 | inactive | 10.8% | 0.981% (inactive) and 1.34% (inactive) | > 92 µM (inactive) | inactive | inactive | inactive | – | inactive | inactive | inactive | inactive | inactive | inactive | inactive | inactive | – | -8.92% (inactive) | -12.9% and -10.7% | inactive
Cc1cccc([N+](=O)[O-])c1 | inactive | 12.7% and -9.62% | – | > 92 µM (inactive) | inactive | inactive | inactive | inactive | inactive | inactive | inactive | inactive | inactive | – | inactive | inactive | -1.63% (inactive) and -0.0408% (inactive) | -17.5% (inactive) | 2.54% and -15.5% | –
Nc1ccccc1Cl | inactive | 6.02% | 9.37% (inactive) | > 92 µM (inactive) | inactive | inactive | inactive | inactive | inactive | inactive | inactive | inactive | inactive | inactive | – | inactive | -1.66% (inactive) | -1.33% (inactive) | -4.32% | inactive
c1nc[nH]n1 | – | -9.48% | 0.756% (inactive) | > 92 µM (inactive) | inactive | inactive | inactive | inactive | inactive | inactive | inactive | inactive | inactive | inactive | inactive | inactive | 0.583% (inactive) | -5.84% (inactive) | -16.7% | inactive
CCSC(=O)Cl | – | – | 4.31% (inactive) | > 92 µM (inactive) | inactive | inactive | inactive | inactive | inactive | inactive | inactive | inactive | inactive | inactive | inactive | inactive | -1.31% (inactive) | -9.03% (inactive) | -20.5% | inactive
C=CC1CC=CCC1 (centres undefined) | inactive | 33.6% and -2.58% | -0.819% (inactive) and 2.71% (inactive) | > 92 µM (inactive) | inactive | inactive | inactive | inactive | 39.8 µM (active) | inactive | inactive | inactive | inactive | – | – | inactive | 1.2% (inactive) and -0.94% (inactive) | 4.42% (inactive) | 0.848% and 1.74% | inactive
